# Screens (PubChem BioAssay)
# AMA1 RON2 block = disrupts binding of P. falciparum AMA1 to RON2. AlphaScreen AMA1-biotinylated RON2 peptide binding. Potency, µM (doses to about 58.2 µM), for inactives: at the highest dose activity change, negative = inhibition, most hits filed as inhibitors. hit rate 0.2% among 360,000. AID 720542;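 also: 0% = vehicle wells and -100% = peptide control; nearly all actives have a fitted effect of over 45% in size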
#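 AMA1 (3D7) with his tag at 25 nM final met compounds first, then biotinylated RON2 peptide at 25 nM; detection used donor plus acceptor beads, 10 µg/mL apiece, read by AlphaScreen after 30 min at room temperature.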
# Pf growth 48h = P. falciparum growth inhibition at 48 hours (one generation); Potency, µM (highest dose often 28.7 µM), without a hit: top-dose activity change, negative = inhibition, hits mostly inhibitors; hit rate 5.9% among 310,000; AID 504832; P. falciparum luciferase growth in erythrocytes, 48 h
#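 Parasite viability was followed by luminescence of a genomically integrated firefly luciferase. Cultures held 0.1% parasitemia at 2% hematocrit (final), incubated under 5% CO2 at 37 C.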
# Pf growth 96h = P. falciparum growth inhibition at 96 hours. P. falciparum luciferase reporter growth, 96 h. Potency, µM (doses to about 28.7 µM), for inactives: top-dose activity change, negative = inhibition, most hits filed as inhibitors. hit rate 6.9% among 320,000. AID 504834
#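 P. falciparum expressing integrated firefly luciferase grown in erythrocytes (2% hematocrit, 0.05% parasitemia final) with compounds for 96 hours at 37 C, 5% CO2. Growth inhibition read as loss of luminescence after adding luciferase detection reagent.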
# HCV inhibitor = blocks hepatitis C virus; Huh7.5.1 HCVcc-Cre infection, luciferase reporter, 44 h; Potency, µM (series often up to 41.8 µM), inactives show at the top dose activity change, negative = inhibition, hits mostly inhibitors; hit rate 3.4% among 340,000; AID 651820
#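 Infectious HCV cell culture screen: compound-treated cells (1,000/well, pre-plated 4 h) are infected with HCVcc-Cre at roughly 0.5 moi and grown 44 h. Infection is quantified by luciferase signal after 15 min substrate incubation at room temperature.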
# * = called active by the depositor; i = inactive; ? = inconclusive; . = no result shown; [ ] = dose if it differs, or a comment. Shown are actives, neighbours in structure and some others; about 11% of the full set was active somewhere. Calls follow the shape of the dose curve; as a rule, active = well fitted curve in the direction sought with a large enough effect; inconclusive = small, poorly fitted or top-dose-only effect, or another doubt; inactive = no such curve, though single readings can be large; an effect the other way counts as inactive or inconclusive. Unless noted, % is scaled to controls: 0 for no effect and ±100 for the full control effect; potency is read from the fitted curve at half-maximal effect.
SMILES,AMA1 RON2 block,Pf growth 48h,Pf growth 96h,HCV inhibitor
COc1ccc(S(=O)(=O)Nc2cc3c4c(c2)CC(=O)N4CCC3)cc1,4%,?,?,-15%[8.37 µM]
Cc1cc(C)c2nc(Cl)c(Cl)nc2c1,19%,5%,16%,-5%
C=CCNC(=O)c1c(N)n(CCN2CCOCC2)c2nc3ccccc3nc12,2%,-15%,40%,6%
O=C(CSc1nc2ccccc2c(=O)n1-c1ccc(OC(F)F)cc1)NC1CC1,17%,38%,-9%,-5%
CCn1cc(C(=O)O)c(=O)c2cc(F)c(N3CCN(C(=S)NC(=O)c4c(OC)cccc4OC)CC3)cc21,15%,?,-2%,-28%
Cc1nc(SC(C(=O)c2ccccc2)c2ccccc2)nc2ccccc12 (centres undefined),9%,?,?,-12%
CCN(CC(=O)NCc1ccccn1)S(=O)(=O)c1ccc(Cl)cc1,4%,-9%,.,4%
C=CCN=C1S/C(=C\N(C)C)C(=O)N1S(=O)(=O)c1ccc(C)cc1,-5%,.,.,-4%
OCCC1CN(CC2CC2)CCN1Cc1ccc(F)c(F)c1 (centres undefined),10%,35%,13µM*,31%
CCN(CC)c1ccc(NC(=O)COc2ccc(C#N)cc2)cc1S(=O)(=O)Nc1ccc(OC)cc1,15%,?,10µM*,?
Cc1conc1NC(c1cccs1)c1ccc2cccnc2c1O (centres undefined),.,1.9µM*,6.6µM*,.
CCCC(=O)OCCNc1cc(SCc2ccco2)c2nonc2c1[N+](=O)[O-],-14%[11.6 µM],-19%,?,9%
NCc1csc(NC(=O)Nc2cccc(C(F)(F)F)c2)n1,86%,.,.,.
CN1C[C@@H]2[C@@H]3C(=O)N(Cc4ccccc4)C(=O)[C@@H]3[C@](Cc3ccccc3)(C1=O)N2C(=O)c1ccc(Br)cc1,-11%,.,.,-13%
O=c1cc(/N=C/c2coc3c(ccc4ccccc43)c2=O)[nH]c(=S)[nH]1,58%,0%,0%,-2%
CN(C)C(=O)c1ccccc1NC(=O)Cc1cccc2ccccc12,2%,-5%,6%,2%
Cc1c(-c2ccccc2)nc2ccccc2c1C(=O)Nc1ccncc1,-6%,1.7µM*,0.33µM*,?
CC(NC(=O)C1CC(=O)N(c2ccc3c(c2)OCCO3)C1)c1ccccc1 (centres undefined),8%,.,.,.
Cc1nn2c(=O)cc(CSCC(=O)Nc3ccccc3Cl)nc2s1,-4%,9%,12µM*,17%
COC(=O)[C@@]1(Cc2ccc(F)cc2)[C@H]2c3cc(C(=O)N4CCCC4)n(CCc4ccc(O)c(O)c4)c3C[C@H]2CN1C(=O)c1ccccc1,.,?,5.9µM*,-7%[8.37 µM]
CC1CCCC(C)N1/N=C/c1ccc(C(=O)O)cc1 (centres undefined),0%,35%,78%,22%
Cc1c(NC(=O)COc2ccc(C(C)C)cc2)c(=O)n(-c2ccccc2)n1C,-4%,13%,13µM*,16%
COc1cc(SC)ccc1C(=O)Nc1cccc(C)n1,0%,88%,5%,13µM*
Cc1cc(O)cc(O)c1/C=N/NC(=O)c1ccc2c(c1)OCCO2,138%,.,.,.
Cc1nc(NC(=O)c2c(-c3ccccc3Cl)noc2C)sc1C,-12%,?,?,?
SMILES,AMA1 RON2 block,Pf growth 48h,Pf growth 96h,HCV inhibitor
CCn1c(=O)n(CC)c2cc(N3CCCC3)c(NC(=O)c3ccc(C)c([N+](=O)[O-])c3)cc21,11%,-25%,3%,7.9µM*
O=C(N/C(=C/c1cn(-c2ccccc2)nc1-c1ccccc1)C(=O)N1CCOCC1)c1ccc(Cl)cc1Cl,?,6.6µM*,?,23%
CCOc1cccc2cc(C(=O)NCc3cccnc3)c(=O)oc12,-5%,18%,2.3µM*,-25%
CC(=O)Nc1ccc(-c2csc(Nc3ccc(Cl)cn3)n2)cc1,-3%,11%,2%,?
O=C(Cc1ccccc1Cl)Nc1cccc(S(=O)(=O)N2CCOCC2)c1,7%,7%,?,7%
Cc1ccc(C(=O)NCC(=O)N(C)Cc2ccccc2C)s1,10%,.,.,.
CCCCCCCCN1C(=O)[C@H](CC(=O)N2CCN(C(=O)C3CC3)CC2)C[C@@]2(C(=O)OCC)CCCC=C12,55%,.,.,.
Cc1cc(C)c(-c2csc(NC(=O)/C=C/c3cccs3)n2)c(C)c1,-1%[2.32 µM],-20%,12µM*,10µM*
O=S(=O)(Nc1cccc2cccnc12)c1ccccc1,43%,3.7µM*,46%,?
CC(C)NC1=C(Cl)C(=O)c2ccccc2C1=O,?,.,0.93µM*,?
CC1=NN=C(c2ccc(N)cc2)c2cc3c(cc2C1)OCO3,-7%,12µM*,?,-26%
CC(CCC(=O)Nc1nncs1)C(=O)O (centres undefined),0%,-1%,12µM*,18%
CSc1ccccc1C(=O)C1CCCN(C(=O)c2ccc(N3CCOCC3)cc2)C1 (centres undefined),10%,-14%,10µM*,?
O=C(CN(C1CCCCC1)S(=O)(=O)c1ccc(Cl)cc1)NCc1cccnc1,14%,?,-3%,4%
CC1=CC(=O)C(C(C)C)=C/C1=N/OS(=O)(=O)c1ccccc1,?,0.47µM*,?,6.3µM*
COc1ccc(Cl)cc1NC(=O)CN(C)CC(=O)Nc1cccc(S(=O)(=O)N2CCCC2)c1,27%,?,3.3µM*,?
COC(=O)[C@]1(Cc2ccccc2)N[C@H](c2ccc(-c3ccc(Cl)c(Cl)c3)cc2)[C@@H]2C(=O)N(C)C(=O)[C@@H]21,-10%,5.9µM*,9.3µM*,?
O=C(NC1CCCCC1)C(c1ccc2ncccc2c1)N(Cc1ccccc1)C(=O)c1cccs1 (centres undefined),-1%,10µM*,?,?
Cc1ccc(-n2c(SCC(=O)NCC3CCCO3)nc3c(c2=O)SCC3)cc1 (centres undefined),1%,2%,0%,7%
Cc1nc(N2CCN(c3ccccc3)CC2)nc2c1C(=O)CC(c1ccccc1)C2 (centres undefined),-11%,13%,-10%,-26%
CCCn1c(SCC(=O)Nc2cccc(C)n2)nnc1C(C)C,-22%,57%,7%,0%
CC(C)(C)NC(=O)C(c1ccc(F)cc1)N(Cc1ccco1)C(=O)Cn1nnc(-c2cccs2)n1 (centres undefined),-4%,5.9µM*,?,?
CCc1cccc2c(C(=O)CN3C(=O)NC(C)(c4cccc5ccccc45)C3=O)c[nH]c12 (centres undefined),-6%,?,10µM*,?
CCS(=O)(=O)c1nc(S(=O)(=O)c2ccc(Cl)cc2)c(NCCCN2CCOCC2)s1,-5%,-17%,12µM*,-10%
Cn1cccc1Cc1nnc(SCC(=O)NCc2ccccc2)n1-c1ccc(F)cc1,5%,.,?,3%
CC(=O)c1c(C)n(CC(=O)NCc2ccc3c(c2)OCO3)c2ccccc12,-3%,1%,-3%,10µM*
COC(=O)C1=C(C)N(c2ccccc2)C(=S)NC1c1ccccc1C(F)(F)F (centres undefined),-2%,10µM*,?,?
